According to PubChem BioAssay AID2391 (Southern Research Specialized Biocontainment Screening …, 2010):
Several values for one entry are separate records, joined by “and”; a condition that tells them apart may be missing. Equal entries are not always repeated. Out of some 310,000 compounds screened, about 410 (0.13%) were called active. Another 2% or so got no clear call; they are omitted. No rule for the calls is given here. A selection follows. Potency and affinity values are given separately.

Experiment: inhibition of RSV-induced cytopathic effect – HEp-2 cells, primary 10 µM value included (AID 2391)
Conditions: at 10 µM, active compounds read high

CPE inhibition, inactive:
NC(=O)c1ccc(OCC2CCCO2)cc1 (configuration not stated) 0.89%
Cc1cccc(COCC(CC(C)C)N2CCN(C(=O)c3ccc(C(C)(C)C)cc3)CCC2=O)c1 (configuration not stated) -2.89%
COCCn1c(-c2ccccc2)nc2oc3ccccc3c(=O)c2c1=O 1.49%
O=C(c1ccccc1Br)N1N=C(c2ccccc2)CC1c1ccccc1F (configuration not stated) 13.7%
Cc1c(C)c2ccc(OCC(=O)NCc3ccccn3)cc2oc1=O 1.94%
Cc1cc(=O)oc(C)c1C(=O)NCCc1ccccc1 -0.07%
CCC(=O)Nc1sc2c(c1C(=O)OC)CCN(Cc1ccccc1)C2 -0.39%
Cc1ccc(C(CC(=O)O)C2CCOC(C)(C)C2)cc1 (configuration not stated) 0.31%
c1ccc(Cn2nnc3c(N4CCCC4)ncnc32)cc1 -0.08%
c1ccc(Cn2nnc3c(N4CCOCC4)ncnc32)cc1 1.51%
Cc1nnc2sc(-c3cccc(F)c3)nn2c1=O 0.29%
CC(C)CN1CCN(Cc2cnc(-c3ccc(Cl)cc3)nc2)CC1CCO (configuration not stated) 19.2%
O=C(Nc1nnc(C2=COCCO2)o1)c1ccc([N+](=O)[O-])cc1 0.76%
CCc1cccc(C)c1NC(=O)C1CC=CCC1C(=O)O (configuration not stated) -1.43%
COc1ccc(/C=C/c2nc3sc4c(c3c(=O)o2)CCC4)cc1 2.5%
O=c1oc(/C=C/c2ccco2)nc2sc3c(c12)CCC3 2.04%
Cc1ccc(OCC(=O)N2c3ccccc3CC2C)c([N+](=O)[O-])n1 (configuration not stated) -0.02%
CCN(CC)CCOc1ccc2c(c1)C(=NNC(=O)c1ccccn1)c1cc(OCCN(CC)CC)ccc1-2 -1.74%
COc1ccc(OC)c(/C(C)=N/Nc2ccc(C(=O)O)cc2)c1 0.2%
O=C(NN=C1c2ccccc2-c2ccccc21)c1ccccn1 1.09%
COc1ccc(/C(C)=N/Nc2ccc(C(=O)O)cc2)c(OC)c1 1.98%
COc1ccc2[nH]c(C)c(C(=O)CN3CCN(C/C=C/c4ccccc4)CC3)c2c1 4.44%
CC(C)C1Cc2c(sc3c2c(=O)n(-c2ccccc2)c2n[nH]c(=S)n32)CO1 (configuration not stated) 2.95%
CC(/C=N/NC(=O)c1cc(-c2ccc(C)o2)[nH]n1)=C\c1ccccc1 0.3%
COc1cccc(NC(=O)NCCCCc2ccccc2)c1 6.21%
Cc1cc(C(C)(C)C)c(O)c(C(C)(C)C)c1 -0.15%
CC(C)(C)c1ccc(O)c(O)c1 3.31%
NNC(=O)c1csc(-c2cccc(C(F)(F)F)c2)n1 9.01%
O=C(c1cc(Br)ccc1OC(F)F)N1CCN2CCCC2C1 (configuration not stated) 0.87%
CCn1ncc(/C=C/C(=O)Nc2c(C)nn(Cc3ccc(Cl)cc3Cl)c2C)c1C 0.17%
O=C(/C=C/c1ccc(O)c(O)c1)O[C@@H]1C[C@](O)(C(=O)O)C[C@@H](O)[C@H]1O 39.5% and 4.56%
O=C(O)/C=C/c1ccc(O)c(O)c1 0.47%
COc1cc(OC)cc(C(=O)NC(=S)N2CCCCC2c2cccnc2)c1 (configuration not stated) -0.07%
CCN1CCN(c2ccc(S(=O)(=O)N3CCCCC3)cc2NC(=O)CC(C)c2ccccc2)CC1 (configuration not stated) -2.47%
Cc1ccsc1C(=O)OCC(=O)NC1CCCCC1C (configuration not stated) 1.57%
CC1CN(C(C)C)C(C)CC1OC(=O)c1ccccc1 (configuration not stated) -0.34%
COC(=O)c1ccc(COn2c(=O)c(C)[n+]([O-])c3ccccc32)cc1 2.27%
O=c1[nH]c(COc2ccc(Cl)cc2Cl)nc2ccccc12 20.4%
O=C(COc1ccc(Br)cc1Cl)NNC(=O)c1ccccc1 -0.21%
Cc1nc2c(C)cccn2c(=O)c1NC(=O)c1ccc2c(c1)OCO2 -0.9%
COc1cccc(CN(C(=O)c2ccccc2)C2CCS(=O)(=O)C2)c1 (configuration not stated) 1.28%
N#CC(c1ccccc1)c1cccc(Cl)n1 (configuration not stated) -0.33%
COc1ccc(C(=O)N2CC(c3ccccc3)CC2=O)cc1 (configuration not stated) 1.75%
O=C1CC(c2ccccc2)CN1C(=O)c1ccccc1 (configuration not stated) 0.02%
Cc1c(C(=O)N2CCC(C)CC2)sc2ncn(CC(=O)N3CCC(C)CC3)c(=O)c12 3.53%
Cc1ccc(-c2nnn(CC(=O)N(CC(=O)NC3CCCC3)c3ccc(F)cc3)n2)o1 2.25%
CC1Cc2ccccc2N1S(=O)(=O)c1cccc(C(=O)NCCCO)c1 (configuration not stated) -0.32%
Nc1scn[n+]1Cc1cccc2cccnc12 19.5%
Nc1ccc(Cl)c[n+]1Cc1cccc2cccnc12 50.2%
Cc1cc(C[n+]2ncsc2N)c2ncccc2c1 18.8%
Cc1cc(C[n+]2cc(Br)ccc2N)c2ncccc2c1 81%
CCCC(=O)OC1CC(C)N(C(=O)c2ccccc2)c2ccc(C)cc21 (configuration not stated) 7.5%
COc1ccc(CCNC(=O)COc2cc(C)cc3oc(=O)cc(C)c23)cc1 2.6%
Cc1c(-c2ccccc2)nc2ccccc2c1C(=O)O 0.81%
Cc1c(-c2ccccc2Cl)nc2ccccc2c1C(=O)O 1.54%
NC(=O)CC(NC(=O)Cc1ccc(Br)cc1)c1ccc(NCCN2CCCC2)c([N+](=O)[O-])c1 (configuration not stated) 0.07%
CC(Oc1ccc(Cl)cc1Cl)C(=O)NNC(=O)C(=O)N1CCCC1 (configuration not stated) 7.07%
COC(=O)NNC(=O)C(C)Oc1ccc(Cl)cc1Cl (configuration not stated) 0.74%
COc1ccc(C(=O)OCCc2ccc(O)cc2)cc1 1.11%
COc1ccc(CCn2c(C)cc(C(=O)COC(=O)c3ccc(NC(=O)CC#N)cc3)c2C)cc1 4.94%
Cc1cc(-c2cc(C(=O)NCc3ccccc3)on2)nc(S(C)(=O)=O)n1 2.46%
Cc1ccccc1N(C(=O)CNC(=O)c1ccco1)C(C(=O)NC1CCCCC1)c1ccncc1 (configuration not stated) 0.97%
